Test results as given in PubChem BioAssay (NCATS).
Results filed as inconclusive are left out. The source made the active and inactive calls. The call rests on the fitted dose curve; in most records, active means well fitted curve in the direction sought with a large enough effect; inconclusive means small, poorly fitted or top-dose-only effect, or another doubt; inactive means no such curve, though single readings can be large; an effect the other way counts as inactive or inconclusive.

biological target: Cytochrome P450 3A4 (Homo sapiens) (UniProt P08684); experiment: qHTS Assay for Inhibitors and Substrates of Cytochrome P450 3A4 (AID 884); details: recombinant CYP3A4, Luciferin-PPXE luminescence; series mostly up to 57.1 µM; activity change, negative = inhibition: at the top concentration; further: nearly all actives have a fitted effect of over 50% in size; further: potency means the concentration at half of the fitted maximal effect; on activity change, negative = inhibition: on the % scale 0 is the no-effect control and ±100 the full control effect
How it was run: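 Luminescent readout of luciferin produced by CYP3A4 (20 nM) dealkylation of Luciferin-PPXE, 25 uM (its KM). NADPH-driven reaction ran 60 min at RT after 10 min compound preincubation; data scaled to 57 uM ketoconazole as 100% inhibition.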

Chain of Cytochrome P450 3A4 (Homo sapiens) (P08684 whole entry, looked up): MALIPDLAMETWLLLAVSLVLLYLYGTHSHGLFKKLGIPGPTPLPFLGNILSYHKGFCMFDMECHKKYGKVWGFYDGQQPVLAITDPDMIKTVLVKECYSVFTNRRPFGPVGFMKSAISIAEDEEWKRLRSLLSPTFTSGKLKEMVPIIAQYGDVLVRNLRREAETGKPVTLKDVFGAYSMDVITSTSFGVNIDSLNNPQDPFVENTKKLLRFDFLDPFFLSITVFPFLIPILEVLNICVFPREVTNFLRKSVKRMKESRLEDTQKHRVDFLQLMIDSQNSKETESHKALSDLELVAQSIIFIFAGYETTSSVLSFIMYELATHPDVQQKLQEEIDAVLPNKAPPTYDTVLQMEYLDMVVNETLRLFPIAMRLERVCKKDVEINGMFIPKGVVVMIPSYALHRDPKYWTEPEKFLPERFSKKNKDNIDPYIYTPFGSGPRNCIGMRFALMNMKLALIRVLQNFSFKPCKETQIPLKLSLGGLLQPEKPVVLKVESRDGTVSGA

Potency, active:
Cn1c(=S)c2[nH]c(SCc3cccnc3)nc2n(C)c1=O 3.16 µM
CSC1(SC2=NCCN2)SC2(NCCN2)S1 1.26 µM
N=C(N)S[C@H]1c2ccccc2-c2cc([N+](=O)[O-])ccc21 5.01 µM
COc1ccc2c(c1)Cc1cc(N=[N+]([O-])c3ccc4c(c3)Cc3cc(OC)ccc3-4)ccc1-2 5.01 µM
C(=N/Nc1nnc2c(n1)[nH]c1ccccc12)/c1cccnc1 3.98 µM
O=C(CC(=O)c1ccncc1)c1ccccc1 3.16 µM
CC(C)(C)C(=O)[C@H]([C@@H](c1ccccc1)N1CCOCC1)N1CCOCC1 2.51 µM
C/C(=N/Nc1ccc2ccccc2n1)c1ccccc1O 3.16 µM
O[C@@H](C1=C/C(=C\c2ccncc2)c2ccccc21)c1ccncc1 0.794 µM
Nc1cccc(OCc2nc(N)nc(N)c2-c2ccc(Cl)cc2)c1 1.58 µM
Cc1ccc(S(=O)(=O)Nc2cc(=O)[nH]c3c2CCC3)cc1 3.16 µM
Cc1ccc2c(c1)N[C@H](c1ccc(C(=O)O)cc1)c1cccn1-2 0.0501 µM
COc1cc(Cl)c(CC(=O)c2c[nH]c3ccccc23)cc1OC 2.51 µM
Cn1c(=O)c2[nH]c(SCc3ccccn3)nc2n(C)c1=S 3.98 µM
Nc1nc(SCc2ccccc2[N+](=O)[O-])c2[nH]cnc2n1 3.16 µM
Cn1ncc2c(NCCc3ccccc3)nc(Cl)nc21 2 µM
COc1ccc(Oc2ncc3nc(C)c(=O)n(-c4ccc(OC)cc4)c3n2)cc1 3.98 µM
CN[C@@H](c1ccncc1)[C@@H](NC)c1ccncc1 5.01 µM
CC(C)N1CCN(c2ccncc2S(=O)(=O)N2CCCCC2)CC1 3.16 µM
Nc1nc(SCCc2ccccc2)c2[nH]cnc2n1 2.51 µM
O=S(=O)(c1cnccc1N1CCN(CCO)CC1)N1CCCC1 3.98 µM
O=c1oc2cc(N=Cc3ccc4c(c3)OCO4)ccc2c2ccccc12 3.98 µM
Cn1c(=O)c2[nH]c(CCCCc3nc4c([nH]3)c(=O)n(C)c(=S)n4C)nc2n(C)c1=S 1.26 µM

Activity change, negative = inhibition, inactive:
C[C@](O)(c1ccccc1)c1nccc2ccccc12 49.6% [at 11.4 µM]
COc1ccc2c(Cl)cc(NC(=S)Nc3ccccc3)nc2c1 67.2% [at 11.4 µM]

biological target: Cytochrome P450 3A4 (Homo sapiens) (UniProt P08684); experiment: qHTS Assay for Activators of Cytochrome P450 3A4 (AID 885); details: recombinant CYP3A4, Luciferin-PPXE luminescence, 60 min; series mostly up to 11.4 µM; activity change, positive = activation: at the top concentration; further: nearly all actives have a fitted effect of over 65% in size
How it was run: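 Using 20nM recombinant human CYP3A4 in potassium phosphate (200mM), substrate Luciferin-PPXE at 25uM, luminescent luciferin detection followed a 60-min RT NADPH reaction; data scaled to 57 uM ketoconazole.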

Activity change, positive = activation, inactive:
Cn1c(=S)c2[nH]c(SCc3cccnc3)nc2n(C)c1=O -72.1%
CSC1(SC2=NCCN2)SC2(NCCN2)S1 -78.7%
N=C(N)S[C@H]1c2ccccc2-c2cc([N+](=O)[O-])ccc21 -65.1%
c1nc(NCCc2cnc[nH]2)c2[nH]cnc2n1 -46.3%
C(=N/Nc1nnc2c(n1)[nH]c1ccccc12)/c1cccnc1 -67%
O=C(CC(=O)c1ccncc1)c1ccccc1 -78.7%
CC(C)(C)C(=O)[C@H]([C@@H](c1ccccc1)N1CCOCC1)N1CCOCC1 -80.4%
C/C(=N/Nc1ccc2ccccc2n1)c1ccccc1O -66.5%
O[C@@H](C1=C/C(=C\c2ccncc2)c2ccccc21)c1ccncc1 -86.5%
Nc1cccc(OCc2nc(N)nc(N)c2-c2ccc(Cl)cc2)c1 -71.1%
CN(C)c1ccc(/C=N\NC(=O)c2cnc3ccccc3c2)cc1 -47.2%
Cc1ccc(S(=O)(=O)Nc2cc(=O)[nH]c3c2CCC3)cc1 -62.2%
Cn1c(=O)c2[nH]c(SCc3ccccn3)nc2n(C)c1=S -61.4%
Nc1nc(SCc2ccccc2[N+](=O)[O-])c2[nH]cnc2n1 -101%
COCCn1c(=O)c(-c2ccccc2)nc2cnc(Oc3ccccc3)nc21 -36.7% [at 57.1 µM]
Cn1ncc2c(NCCc3ccccc3)nc(Cl)nc21 -71.9%
COc1ccc(Oc2ncc3nc(C)c(=O)n(-c4ccc(OC)cc4)c3n2)cc1 -98.2% [at 57.1 µM]
CN[C@@H](c1ccncc1)[C@@H](NC)c1ccncc1 -68%
CC(C)N1CCN(c2ccncc2S(=O)(=O)N2CCCCC2)CC1 -81.8%
Nc1nc(SCCc2ccccc2)c2[nH]cnc2n1 -86%
CN(C)C[C@H]1CCC[C@@H](CN(C)C)C1=O -31.7%
O=C1C2=C(Nc3cc([N+](=O)[O-])ccc3N2)O[C@@H]1c1c[nH]c2ccc(COc3ccccc3)cc12 -59.5%
O=S(=O)(c1cnccc1N1CCN(CCO)CC1)N1CCCC1 -62.4%
C=C[C@]1(C)C[C@H](OC(=O)CO)[C@]2(C)C3C(=O)CC[C@]3(CC[C@H]2C)[C@H](C)[C@H]1O (stereo not given in full) -42.7%
O=C(CSc1nc2ccc([N+](=O)[O-])cc2s1)c1ccc2ccccc2c1 -35%

biological target: Cytochrome P450 2D6 (Homo sapiens) (UniProt P10635); experiment: qHTS Assay for Inhibitors and Substrates of Cytochrome P450 2D6 (AID 891); details: recombinant CYP2D6, luciferin-ME EGE luminescence; series mostly up to 11.4 µM; activity change, negative = inhibition: at the top concentration; further: nearly all actives have a fitted effect of over 60% in size; further: potency means the concentration at half of the fitted maximal effect;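 on activity change, negative = inhibition: luciferin methyl ether substrate demethylated by CYP2D6 with NADPH regeneration; on the % scale 0 is the no-effect control and ±100 the full control effect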
How it was run: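 Luminescent read-out of luciferin formed by 5 nM human CYP2D6 demethylating 30 uM Luciferin-ME EGE (Km level) over 60 min at room temperature after NADPH regeneration addition. Data normalized to full inhibition by 1.43 uM quinidine.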

Chain of Cytochrome P450 2D6 (Homo sapiens) (P10635 whole entry, looked up): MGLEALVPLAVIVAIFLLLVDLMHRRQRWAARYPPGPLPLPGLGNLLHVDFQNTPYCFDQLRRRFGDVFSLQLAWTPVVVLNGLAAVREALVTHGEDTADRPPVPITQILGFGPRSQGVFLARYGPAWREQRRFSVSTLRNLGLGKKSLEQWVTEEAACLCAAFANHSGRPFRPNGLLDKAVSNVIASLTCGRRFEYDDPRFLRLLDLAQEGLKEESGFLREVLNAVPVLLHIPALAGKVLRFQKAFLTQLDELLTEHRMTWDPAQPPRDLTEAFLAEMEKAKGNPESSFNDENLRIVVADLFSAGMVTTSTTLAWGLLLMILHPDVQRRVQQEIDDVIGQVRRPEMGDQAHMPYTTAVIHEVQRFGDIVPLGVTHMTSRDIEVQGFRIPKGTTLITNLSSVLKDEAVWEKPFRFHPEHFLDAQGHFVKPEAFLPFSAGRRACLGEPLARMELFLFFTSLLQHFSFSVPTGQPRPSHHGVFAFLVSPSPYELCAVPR

Activity change, negative = inhibition, inactive:
O=C1CNCCCN2CCN(CCCNCC(=O)Nc3ccc(cc3)S(=O)(=O)c3ccc(cc3)NC(=O)CNCCCN3CCN(CCCNCC(=O)Nc4ccc(cc4)S(=O)(=O)c4ccc(cc4)N1)CC3)CC2 -2.87%
Nc1ncnc2nc[nH]c12.Nc1ncnc2nc[nH]c12.[Cl][Pt]([Cl])([Cl])[Cl] 1.69%

Potency, active:
CSC1(SC2=NCCN2)SC2(NCCN2)S1 3.98 µM
C/C(=N/Nc1ccc2ccccc2n1)c1ccccc1O 0.794 µM
Cn1ncc2c(NCCc3ccccc3)nc(Cl)nc21 0.126 µM
